Measured values taken from article PMC4336329 (PLoS ONE, 2015).
Hit rate of the full screen: of about 310,000 compounds, about 14,000 (4.5%) showed an effect of 50% or more. Effects have a minus sign here. The sample holds strong results, similar compounds and a random draw of the others, so the mix is not that of the screen.

Biological target: human ether-à-go-go-related gene (hERG) potassium channel (human, UniProt Q12809)
Assay: primary screen, population patch clamp on CHO cells stably expressing hERG; higher = less effect of the substance
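Note: peak tail current of the secondary pulse compared with the same well before compound.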

Chain of human ether-à-go-go-related gene (hERG) potassium channel (Q12809 whole entry, looked up): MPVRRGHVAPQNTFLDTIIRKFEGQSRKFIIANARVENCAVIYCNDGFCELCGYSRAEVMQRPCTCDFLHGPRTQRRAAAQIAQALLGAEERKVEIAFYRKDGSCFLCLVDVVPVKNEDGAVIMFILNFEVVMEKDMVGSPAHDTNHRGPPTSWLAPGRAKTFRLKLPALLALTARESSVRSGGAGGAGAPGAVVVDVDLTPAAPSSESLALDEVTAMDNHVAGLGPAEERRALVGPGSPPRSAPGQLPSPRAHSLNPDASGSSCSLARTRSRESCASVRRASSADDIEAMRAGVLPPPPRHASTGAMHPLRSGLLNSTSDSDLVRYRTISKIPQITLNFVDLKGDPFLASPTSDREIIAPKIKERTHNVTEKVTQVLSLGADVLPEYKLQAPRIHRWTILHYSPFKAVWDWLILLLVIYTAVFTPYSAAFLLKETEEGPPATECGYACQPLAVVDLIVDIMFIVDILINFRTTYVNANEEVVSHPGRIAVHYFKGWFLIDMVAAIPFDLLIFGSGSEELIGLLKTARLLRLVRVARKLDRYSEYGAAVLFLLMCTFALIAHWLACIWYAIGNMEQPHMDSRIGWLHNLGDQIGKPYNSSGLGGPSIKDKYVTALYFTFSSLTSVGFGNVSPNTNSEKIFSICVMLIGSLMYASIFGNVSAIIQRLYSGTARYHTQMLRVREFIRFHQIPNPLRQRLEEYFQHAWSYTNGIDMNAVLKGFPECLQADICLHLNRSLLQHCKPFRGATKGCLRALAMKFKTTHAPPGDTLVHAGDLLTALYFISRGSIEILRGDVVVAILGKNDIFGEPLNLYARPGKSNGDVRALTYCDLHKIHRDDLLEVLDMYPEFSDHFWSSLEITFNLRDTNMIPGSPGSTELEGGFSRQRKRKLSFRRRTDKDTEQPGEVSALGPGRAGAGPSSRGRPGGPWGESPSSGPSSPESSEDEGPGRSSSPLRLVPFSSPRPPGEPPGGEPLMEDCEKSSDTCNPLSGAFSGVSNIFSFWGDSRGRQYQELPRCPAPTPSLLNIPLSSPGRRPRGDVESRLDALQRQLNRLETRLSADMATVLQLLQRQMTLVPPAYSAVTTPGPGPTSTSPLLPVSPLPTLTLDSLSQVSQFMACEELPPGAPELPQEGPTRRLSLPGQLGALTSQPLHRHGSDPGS

SMILES	hERG current change (%, negative = inhibition) at 10uM [%]
O=C(CN1CCN(c2ncc(C(F)(F)F)cc2Cl)CC1)Nc1ccc2c(c1)OCO2	-37.7
CC(=O)N1CCC(N(CCN2CCOCC2)C(=S)Nc2cccc(C)c2)CC1	0.988
Cc1ccccc1-c1nc(S(=O)(=O)c2ccc(Cl)cc2)c(NCCN2CCOCC2)o1	-20.2
O=C(Nc1ccc2c(c1)OCO2)C1Cc2ccccc2CN1S(=O)(=O)c1cccs1 (stereo not shown)	4.05
CC1CCCC(C)N1C(=O)Cn1cc(C#N)c2ccccc21 (stereo not shown)	9.8
CCN1CCCC1CN(Cc1cc2c(C)cc(C)cc2[nH]c1=O)C(=O)NC1CCCCC1 (stereo not shown)	-76
Cc1cccn2c(=O)c3cc(C(=O)NCCN4CCOCC4)c(=N)n(CCc4ccccc4)c3nc12	-75
COc1ccccc1CN1CCCCCC1.O=C(O)C(=O)O	11.5
O=C(c1ccc(F)cc1)C(Cc1ccccc1)N1CCCCC1 (stereo not shown)	1.82
Cc1cccc(NC(=O)NCC2CC2)c1	4.74
Cc1ccccc1CN(c1ccc(C(=O)Nc2cccnc2)cc1)S(C)(=O)=O	-9.59
S=c1[nH]nc(COc2ccc(Cl)cc2Cl)n1-c1ccccc1	19.1
CCCCN1C(=O)C(=O)N(CC(=O)Nc2cc(S(=O)(=O)N(C)C)ccc2C)C1=O	6.6
CC(=O)N1N=C(c2ccc(C)cc2)OC1c1ccc(Br)cc1 (stereo not shown)	27.8
COc1ccc2oc(C(=O)OCC(=O)NC3CC3)c(C)c2c1	11
Cc1ccc(/C=C/C2=NN(Cc3ccccc3Cl)C(=O)CC2)cc1	-4.44
O=C(COC(=O)c1cccs1)Nc1cccc(Cl)c1	10.2
Cc1ccc(CNC(=O)C2CCN(S(=O)(=O)N3CCCC3)CC2)cc1	0.472
O=C(c1ccc(OC2CCN(Cc3ccccc3OC(F)F)CC2)cc1)N1CCCC1	-3.42
CN1CCCN(C(c2ccccc2)c2ccc(Cl)cc2)CC1.Cl (stereo not shown)	-73.8
COc1ccccc1CNC(=O)C1CC2Cn3c(nc4cc(Cl)c(Cl)cc43)C2N1C (stereo not shown)	-65.4
N#Cc1cc2[nH]c3ccccc3c2[n+](-c2ccc([N+](=O)[O-])cc2)c1N.[Cl-]	-65.1
O=C(N/N=C\c1cc([N+](=O)[O-])ccc1N1CCCC1)c1ccccn1	-3.3

SMILES	hERG current change (%, negative = inhibition) at 10uM [%]
COCCCNC(=O)Cc1c(C)c2c(cc(C)c3c(C(C)(C)C)coc32)oc1=O	-32.3
O=C(/C=C/c1cccc(F)c1)N1CCN(c2ncccn2)CC1	7.29
CN1CCN(CCNC(=O)Nc2ccccc2C(F)(F)F)CC1	3.26
COc1cc(CC2(CCc3ccncc3)C(=O)N(C)C(=O)N(C)C2=O)cc(OC)c1OC	-8.33
O=[N+]([O-])c1cc(Cl)ccc1NCCc1ccccn1	-16.8
COc1cccc(N2C(=O)[C@H]3C(C(=O)c4cnccn4)=NN[C@H]3C2=O)c1	13.2
CCc1cc(=O)oc2cc(C)cc(OC(C)C(=O)NCc3cccnc3)c12 (stereo not shown)	-32.9
COc1ccc(CNc2ncc(-c3ccccc3)n2C)c(OC)c1OC.O=C(O)C(=O)O	-44.1
O=C(CSc1nn(-c2ccc(F)cc2)c(=S)s1)N1CCN(C(=O)c2ccco2)CC1	-75
COc1ccc(OC)c(-c2nc(CN3CCCCC3c3cccnc3)c(C)o2)c1 (stereo not shown)	-1.11
CC(C)(C)C(=O)Nc1sc2c(c1C#N)CCN(Cc1ccccc1)C2.Cl	1.78
Cc1cc(NC(=O)CSc2nnc(-c3cccnc3)n2C2CCCCC2C)no1 (stereo not shown)	3.83
CC(C)CCC(CCN1CCCC1)c1ccc2c(c1)OCO2.O=C(O)C(=O)O (stereo not shown)	-78.1
Cc1ccc(C(C(=O)NC2CCCCC2)N(C(=O)c2csnn2)C2CC2)o1 (stereo not shown)	-57.6
COC(=O)C1C(=O)C2=C(CC1C)NC(=O)CC2c1ccc(F)cc1 (stereo not shown)	18.6
COc1ccccc1CC(=O)Nc1ccc(C(=O)N2CCCCC2)cc1	2.21
COCCCn1c(C)nnc1SCC(=O)NNC(=O)COc1ccc(Cl)cc1	22.6
O=C(NCc1ccco1)c1noc2c1CCCC2	-3.59
O=C(c1cccc(-c2ccccc2F)c1)N1CC[C@@H](N2CCC(O)CC2)[C@H](O)C1	-17.7
COc1ccc(-n2c(CSc3nc(C)cc(C)n3)nnc2SCC(=O)Nc2nccs2)cc1	-13.2
CCOC(=O)Cc1c(C)nc2c(-c3ccccc3OC)c(C)nn2c1C	-22.7
COc1cccc(-c2cccc(NC(=O)C3CCN(Cc4cccc(C)n4)CC3)c2)c1	-80.1
Cc1ccc(-c2sc(-c3ccccc3)nc2CC(=O)Nc2ccccc2F)cc1	6.09
